We go through 62 compounds from PubChem BioAssay AID651965 (National Center for Advancing Translational Sciences (NCATS), 2013).

The whole screen tested about 340,000 compounds, of which about 6,400 (1.9%) were called active. A call without a number means that no potency is given here. About 4% were inconclusive and are not listed. Calls follow the shape of the dose curve; as a rule, active = well fitted falling curve with a large enough effect; inconclusive = small, poorly fitted or top-dose-only effect; inactive = no such curve, though single readings can be large or run the other way. This excerpt belongs to a sample that is enriched for actives.
Potency is read from the fitted curve at half-maximal effect.

Sequence of ATP-dependent Clp protease proteolytic subunit (Bacillus subtilis (strain 168)) (P80244 whole entry, looked up): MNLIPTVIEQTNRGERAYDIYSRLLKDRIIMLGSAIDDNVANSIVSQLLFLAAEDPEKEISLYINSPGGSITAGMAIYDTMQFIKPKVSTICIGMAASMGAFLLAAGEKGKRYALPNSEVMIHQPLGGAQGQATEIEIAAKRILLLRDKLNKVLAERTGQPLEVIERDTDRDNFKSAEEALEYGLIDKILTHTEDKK

This assay has as its target ATP-dependent Clp protease proteolytic subunit (Bacillus subtilis (strain 168)) (UniProt P80244). Description: qHTS Assay for Activators of ClpP. Also: the source files actives as falling curves though it sought activators and does not explain the sign; nearly all actives have a fitted effect of over 65% in size. The following applies: purified B. subtilis ClpP, FRET peptide cleavage, 20 min; series mostly up to 57.5 µM. The procedure, abridged:
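ClpP 10 microg/mL final, pH 8 Tris/KCl buffer with BSA, glycerol, Tween-20; compound pinned in; FRET-FV substrate; RT 20 min; Ex320/Em430; ΔFRET vs ADEP 5.8 microM, DMSO, no enzyme.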
(qHTS replaces the single test concentration by a dilution series.)
Consider `CCOc1cccc2cc(C(=O)OCC(=O)Nc3c(C)cccc3CC)c(=O)oc12`, for which the Potency result was “inactive”.
Turning to `CCCS(=O)(=O)Nc1cccc(-c2cn3ccsc3n2)c1`, the Potency result was “inactive”.
Consider `COc1ccc(C(=O)Nc2ccccc2C(=O)N2CCN(c3ccccc3)CC2)cc1`, for which the Potency entry was “inactive”.
Consider `Cc1ccc(S(=O)(=O)N2CCC(=O)N([C@H](COCc3ccccc3)C(C)C)CC2)cc1`, for which the Potency result is “inactive”.
For the compound `O=C(c1ccc(C(F)(F)F)cc1)N1CCC(=O)N([C@H](COCc2ccccc2)Cc2ccccc2)CC1`, the Potency result is “inactive”.
The result for `CC(=O)Oc1ccc(-c2nc3c(C)cccc3c(=O)o2)cc1` reads “inactive”; that for `O=C(Nc1cc(C(F)(F)F)ccc1Cl)c1nc2ccccc2nc1N1CCCCC1`, “inactive”; that for `CC(C)(C)c1cc(=O)n2c(nc3ccccc32)[nH]1`, 15.8 µM (active).
With `Cc1csc[n+]1CCC1CCCCC1`, the Potency entry was “inactive”.
For `CCCOc1ccc(F)cc1-c1cc(C(=O)Nc2ccc(F)c(Cl)c2)[nH]n1`, the Potency result is “inactive”.
For `O=C1C[C@H]2C=CCc3cccc(c32)CN1Cc1ccccc1`, the Potency entry was “inactive”.
Consider `Nc1nc2ncccn2c1-c1ccccc1`, for which the Potency result was “inactive”.
Regarding `CCc1nc(Nc2ccc(NC(C)=O)cc2)c2oc3ccccc3c2n1`, the Potency result is “inactive”.
With `Cc1ccc2[nH]c(=O)c(COC(=O)c3ccccn3)cc2c1`, the Potency entry was “inactive”.
As for `CC(C)C(=O)N1CCC2(CC1)Oc1ccc(F)cc1C(=O)C21CC(c2ccccc2)=NO1` (configuration not stated), the Potency result was “inactive”.
For `FC(F)(F)c1cccc(-c2cc3ccccc3nc2N2CCCC2)c1`, the Potency was 31.6 µM (active).
In the case of `CC(=O)NC(c1ccccc1)c1nc(-c2cccc(C(C)C)c2)cs1` (configuration not stated), the Potency entry is “inactive”.
Turning to `COc1cccc(C(=O)OCc2cc(=O)oc3c(C)c(C)ccc23)c1OC`, the Potency result is “inactive”.
As to `CC(=O)Nc1ccc(S(=O)(=O)N2CCN(c3ccccc3)CC2)cc1`, the Potency entry was “inactive”.
The result for `N=c1oc2ccccc2cc1C(=O)NCc1ccccc1` reads “inactive”.
The result for `Cc1ccc(Cn2c(C)c(C(=O)NCc3ccccc3C(F)(F)F)sc2=O)cc1` reads “inactive”; that for `COc1cccc(NC(=S)N(Cc2ccc(C)cc2)Cc2ccccn2)c1`, 28.2 µM (active).
As to `O=C(NC1CC1)c1cccc(Br)c1`, the Potency result was “inactive”.
Take `CNC(=O)/C(=C\C=C\c1ccccc1)NC(=O)c1ccc([N+](=O)[O-])cc1`: the Potency entry was “inactive”.
`CCOP(=O)(OCC)C(Cc1ccccc1)N=C(c1ccccc1)c1ccccc1` (configuration not stated): the Potency entry was “inactive”.
Consider `COc1cccc(/C=N/NC(=O)CNC(=O)c2ccc(S(=O)(=O)N3CCOCC3)cc2)c1OC`, for which the Potency is 31.6 µM (active).
On to `Cc1ccc(-c2nc3ccc(Br)cn3c2Cc2ccccc2C(F)(F)F)cc1`, for which the Potency entry was “inactive”.
Next, `NC(=O)CSC1=Nc2ccccc2C2=NC(CCC(=O)NCc3ccc(F)cc3)C(=O)N12` (configuration not stated): 28.2 µM (active); `COC(=O)[C@]12CCCCC=C1N(Cc1ccc3c(c1)OCO3)C(=O)[C@H](CC(=O)N1CCOCC1)C2`: “inactive”; `CCc1ccc2[nH]c(=O)c(Cc3ccccc3)c(O)c2c1`: “inactive”.
Turning to `Cc1ccc(-c2ccc(=O)n(CC(=O)NCCCN3CCCCC3)n2)cc1`, the Potency is 14.1 µM (active).
Next, `Nc1ncnc2c1ncn2[C@@H]1O[C@H](CNC(=O)[C@H](N)Cc2cccnc2)[C@@H](O)[C@H]1O`: “inactive”; `CCCc1nc2ccccc2c(=O)n1NC(=O)c1c(O)c2ccccc2[nH]c1=O`: “inactive”.
Take `O=C(CC[C@H]1O[C@@H](n2ccc(=O)[nH]c2=O)[C@H](O)[C@@H]1O)N[C@H](Cc1ccccc1)C(=O)NCc1ccco1`: the Potency result was “inactive”.
`O=C1COc2ccc(C(=O)COC(=O)c3ccccc3Cl)cc2N1`: the Potency entry is “inactive”.
For the compound `COC(=O)[C@]12CCCCC=C1N(Cc1cccc3ccccc13)C(=O)[C@H](CC(=O)N1CCOCC1)C2`, the Potency result is “inactive”.
The result for `COc1cc2c(=O)n(C)c3ccccc3c2cc1OC` reads “inactive”; that for `Cc1cn([C@H]2C[C@H](O)[C@@H](/C=C/C(=O)NCCCc3ccccc3)O2)c(=O)[nH]c1=O`, “inactive”; that for `CCOC(=O)[C@]12CCC=C1N(Cc1ccco1)C(=O)[C@H](CC(=O)NCc1cccc(C(F)(F)F)c1)C2`, “inactive”.
As for `Cc1ccc(C(=O)OC(C)CN2CCOCC2)cc1` (configuration not stated), the Potency was 39.8 µM (active).
For `O=[N+]([O-])c1ccc(N/N=C2/CCCCC2c2ccccn2)c([N+](=O)[O-])c1` (configuration not stated), the Potency entry is “inactive”.
As to `O=C(COC(=O)c1ccccc1)c1ccc2c(c1)OCCO2`, the Potency entry was “inactive”.
The result for `O=C(NCc1ccccn1)[C@@H]1CCCN1C(=O)[C@@H]1CCCN1C(=O)c1ccccc1` reads “inactive”; that for `CCCOC(=O)Cc1c(O)c2ccccc2[nH]c1=O`, 25.1 µM (active).
With `CCOC(=O)CN1CCC(c2ccccc2)CC1`, the Potency entry is “inactive”.
As for `COCCn1c(=O)[nH]c2cc(C(=O)NCc3cccnc3)ccc2c1=O`, the Potency is 28.2 µM (active).
Consider `COc1ccc(CCNC(=O)c2nn(C)c3c2CSc2ccccc2-3)cc1OC`, for which the Potency result was “inactive”.
`O=c1cc(O)nc(SCc2ccccc2Cl)[nH]1`: the Potency is 28.2 µM (active).
With `CCCn1c(=N)c(C(=O)NCc2ccccc2)cc2c(=O)n3cccc(C)c3nc21`, the Potency entry is “inactive”.
The result for `CCOc1ccc(CCN2C(=O)C(=O)N([C@@H](Cc3ccc(O)cc3)CN3CCC[C@H]3CN3C(=O)C(=O)NC[C@@H]3CC(C)C)C[C@@H]2Cc2ccccc2)cc1` reads “inactive”; that for `O=C(NCc1ccccn1)c1cc2ccccc2oc1=O`, 31.6 µM (active); that for `O=C1[C@H]2[C@@H](c3ccc(C(F)(F)F)cc3)N[C@]3(CCCN(Cc4ccc(Cl)cc4)C3=O)[C@H]2C(=O)N1Cc1ccccc1`, “inactive”.
Turning to `COc1ccc(N2CCN(C(=O)CSc3nnc4ncccn34)CC2)cc1`, the Potency entry is “inactive”.
With `CN(Cc1ccccc1F)c1cc2c(c3c1ccn3C)C1CCC2O1` (configuration not stated), the Potency entry is “inactive”.
On to `Cc1cccn2c(=O)c3cc(C(=O)N4COCC4(C)C)n(C)c3nc12`, for which the Potency was 28.2 µM (active).
The result for `CCCC(=O)Nc1ccc2oc(-c3ccc(O)c(Br)c3)nc2c1` reads “inactive”.
In the case of `COc1cc(OC)c(OC)cc1/C=C1\C=Cc2ccccc21`, the Potency result was “inactive”.
Turning to `CCOC(=O)C1(C)CCCN(C(=O)c2ccc(F)c(Cl)c2)C1` (configuration not stated), the Potency entry was “inactive”.
Consider `COc1cccc(NC(=O)CSc2nnc(-c3cccnc3)o2)c1`, for which the Potency entry is “inactive”.
For `CCCNC(=O)c1ccc(N2CCC3(CC2)CC(c2cccc(Br)c2)=NO3)c(NC(=O)c2ccco2)c1`, the Potency result was “inactive”.
Take `CCc1cc(Br)ccc1NC(=O)C1CCCO1` (configuration not stated): the Potency entry was “inactive”.
For `Cc1cc(C)c2cc(C#N)c(N3CCNCC3)nc2c1`, the Potency entry is “inactive”.
